aSyn 5UTR act = Activators working through SNCA 5'UTR binding (MLPCN); alpha-synuclein 5'UTR reporter, activators screen; activity score, % (tested at 7.5 µM), hits read low; 7.1% of 300,000 active; in the data active = activity score below about -60%
Hits are given with their value; i = inactive. Not all results are given here.

SMILES	aSyn 5UTR act
CC(C)=CC(=O)Nc1ccc(Br)cc1	-191
Cc1ccc(OCC(=O)c2cc(C)n(CC(F)(F)F)c2C)c([N+](=O)[O-])n1	-72
Cc1cc(C)n2nc(C(=O)Nc3nccs3)nc2n1	-111.5
CCOc1ccccc1/C=N/Nc1ccccc1[N+](=O)[O-]	-304
CCC(C)c1ccc(NC(=O)N2CCOCC2)cc1 (stereo not given)	-101.6
CCCCN(CC)S(=O)(=O)c1ccc(C(=O)Nc2nnc(-c3ccccc3Cl)o2)cc1	i
COc1ccc(-c2csc(Nc3ncccc3C)n2)cc1	-117.5
COC(=O)c1cnc(SCC(=O)c2ccccc2)n1C	-94
O=C(NCCSc1ccccn1)c1ccc(Cl)cc1Cl	-93
COc1cccc(NC(=O)/C=C/c2ccc([N+](=O)[O-])cc2)c1	-84
COc1ccc(/C=C2\SC(=S)N(CCC(=O)NC3C=CS(=O)(=O)C3)C2=O)cc1 (stereo not given)	i
COc1cc(OC)cc(C(=O)Oc2c(CN3CCOCC3)cc(Cl)c3cccnc23)c1	i
O=C(CC1CCCC1)Nc1ccc2c(c1)CCC2	-112
Cc1ccc(C(=O)c2cc([N+](=O)[O-])ccc2N2CCN(C)CC2)cc1	i
N#Cc1c(N2CCSCC2)nsc1-c1ccccc1Cl	-63
COc1cccc(NC(=S)N/N=C2\CC3CCC2(C)C3(C)C)c1 (stereo not given)	-77.8
O=C1CCC(=O)N1CCCCCc1nc(-c2ccccc2)no1	-104
Nc1ccccc1N=Nc1ccccc1N	-222
O=[N+]([O-])c1ccc2nc(-c3ccccc3)[nH]c2c1	-121
COc1ccc(NC(=O)NC(=O)c2ccccc2)cc1	-221
COc1cccc(NC(=O)c2cccc(C)c2[N+](=O)[O-])c1	-76
CCc1ccc(Oc2cc(C)nc(N)n2)cc1	-92.5
Cc1ccccc1-c1nc2cc(Cl)ccc2o1	-182.6
Fc1ccccc1OCCSc1ncnc2nc[nH]c12	-100
O=C(CC1Nc2ccccc2NC1=O)Nc1ccc2c(c1)OCO2 (stereo not given)	-108.4
SMILES	aSyn 5UTR act
O=C(COc1ccccc1)Nc1ccc(Cl)cc1Cl	-154.4
Cc1ccccc1C(=O)Nc1ccc(Br)c(C)n1	-112.6
CCOc1ccc(NC(=O)c2ccc(CC)s2)c([N+](=O)[O-])c1	-168
Cc1ccc(Nc2nc(N)nc(CSCCO)n2)cc1	-111.5
CC1CCc2c(nc3sc4c(c3c2N)CCCC4)C1 (stereo not given)	-125
CN(C)c1ccc(/C=N/NC(=O)c2sccc2-n2cccc2)cc1	-150
Cc1ccc(OCC(=O)Nc2ccc3c(c2)OCO3)c([N+](=O)[O-])n1	-110.7
c1ccc2[nH]c(CSc3nc4ccccc4s3)nc2c1	-112
CC1(C(=O)N/N=C/c2ccc([N+](=O)[O-])o2)CC1(Br)Br (stereo not given)	-96
OCCN(CCO)CC(O)COc1ccc(C23CC4CC(CC(C4)C2)C3)cc1 (stereo not given)	i
O=C(CNC(=O)c1ccccc1Cl)OCC(=O)N1CCc2ccccc21	-117
Cc1ccc(NC2=C/C(=N\S(=O)(=O)c3cccs3)c3ccccc3C2=O)c(C)c1	i
COc1cccc(/C=N/Nc2ncccc2[N+](=O)[O-])c1OC	i
Cc1nc(SCC(=O)c2ccc(Cl)s2)c2oc3ccccc3c2n1	-94
CCCCNc1ncnc2c1cnn2-c1ccc(Cl)cc1	-137
CSc1ccc(/C=N/NC(=O)c2ccccc2Cl)cc1	-109
CN(C)c1ccc(/C=C(/C#N)C(=O)NCc2ccccc2)o1	-96
CN=c1scc(-c2ccccc2Br)n1/N=C/c1ccc[nH]1	i
N/C(=N\OC(=O)COc1cc(Cl)c(Cl)cc1Cl)c1ccccn1	-150
C1=C(CCNc2ncnc3nc[nH]c23)CCCC1	-116
Cc1ccc2cc(/C=C/C(=O)c3ccco3)c(Cl)nc2c1	-121
O=C(CSc1ccccn1)Nc1ccc2c(c1)CCC2	-76.6
COc1ccc(C2CC(=O)N(C)c3ccccc3S2)cc1OC (stereo not given)	-87
O=C(CSc1nc2ncccc2[nH]1)c1ccc2c(c1)OCO2	-86
c1ccc(Nc2nc(-c3ccncc3)cs2)cc1	-151.0
SMILES	aSyn 5UTR act
CC(=O)c1ccc2c(c1)C1C=CCC1C(c1ccncc1)N2 (stereo not given)	-77
CCOCCCNC(=O)c1cc2c(=O)n(CC)c3ccccc3c2s1	-80
CN(C)c1ccc(C(=O)/C=C/c2cccnc2)cc1	-167.3
COc1cccc(N2CCN(C(=O)c3ccc4nc(N5CCCCC5)sc4c3)CC2)c1	-153
Cn1c(=O)[nH]c2cc3ccccc3cc21	i
Cc1ccc(C(C)(C)NC(=O)C2CCC(=O)N(C3CCCCCC3)C2)cc1 (stereo not given)	-147
O=C(Nc1ccc2ccccc2c1)c1cccnc1	-161.1
Cn1cccc1/C=N/NC(=O)c1cccs1	-70.0
CC1(C(=O)OCc2cc(=O)n3cc(Br)ccc3n2)CC1(Cl)Cl (stereo not given)	-140.0
COCc1cc(C)nc2sc(C(=O)Nc3nccs3)c(N)c12	-121
C=CCN(C(=O)c1oc2c(Cl)cc(C)cc2c1C)C1CCS(=O)(=O)C1 (stereo not given)	-71
Clc1ccc(-c2nc(C3CCCCC3)no2)cc1	-160
Cc1ccc(S(=O)(=O)c2nc(S(=O)(=O)CCO)sc2N2CCOCC2)cc1	-96
COc1ccc(C(=O)c2ccc(N(C)C)cc2)c2ccccc12	i
Cc1cc(N2CCCC2)nc(SCC(=O)c2ccccc2)n1	-89
CC1CCCN(C(=O)COc2ccc3c(c2)OCO3)C1 (stereo not given)	-69.2
COc1ccc(NC(=O)c2[nH]c(C)c(C(C)=O)c2C)cc1Cl	-77
Cc1cccc(N(C)C(=O)c2cc3cc4ccc(C)cc4nc3o2)c1	-605
NC(=O)c1ccccc1NC(=O)/C=C/c1ccc(Cl)cc1	-110
COC(=O)C1(Cc2cc(-c3ccccc3)no2)CCN(C(=O)OC(C)(C)C)CC1	-82.2
COc1ccc(/C=C2/C(=O)N(c3ccccc3)N=C2C)cc1	i
COC(=O)c1c(C)[nH]c(O)c1C=Nc1ccc(C(C)C)cc1	-71
c1ccc(CCc2nc(-c3ccccc3)no2)cc1	-192
O=C(OCn1ncc(Cl)c(Cl)c1=O)c1ccc(C(F)(F)F)cc1	-117
O=C(Nc1ccc2nc(-c3ccc(Br)o3)[nH]c2c1)c1cccs1	-112.3
SMILES	aSyn 5UTR act
O=C(/C=C/c1cccc(F)c1)N1CCc2ccccc21	-111
COc1ccc(-n2ncc3c(NCc4cccnc4)ncnc32)cc1	-148.8
COc1cccc(Nc2nc(-c3sc(N)nc3C)cs2)c1	-112
N#C/C(=C/c1ccc(N2CCCCC2)o1)C(=O)Nc1ccc2ccccc2c1	-110
CN1CCN(C(=S)c2ccc(-c3cccc(Cl)c3Cl)o2)CC1	-113.3
Cc1cc(C(=O)Nc2ccc3c(c2)OCCO3)c(C)o1	-113
COc1ccc(/C=N/NC(=O)c2ccoc2C)cc1OC	-72.5
O=C(OCc1ccccc1)c1ccc2c(c1)-c1ccccc1C2=O	-194.1
Cn1ncc2cc(NC(=S)NC(=O)c3ccccc3)ccc21	-201.1
CN(C)S(=O)(=O)c1ccc2nc(NC(=O)c3cccnc3)sc2c1	-68
O=C(/C=C/c1cccs1)NC(=S)NNC(=O)c1ccccc1O	i
CC(C)(C)NC(=O)N1CCN(c2nc3ccc(Cl)cc3s2)CC1	-156.1
CCCc1cnc(N2CCN(C(=S)NC)CC2)nc1	-111
CCC(=O)Nc1ccc(-c2ccc(N3CCN(C)CC3)nn2)cc1	-73
Cc1nc(N)sc1C(=O)N/N=C/c1ccccc1[N+](=O)[O-]	-133
Cc1cc(C(=O)N/N=C/c2cc(Br)cc(Br)c2OC(=O)c2ccccc2)n[nH]1	i

Bioassay records as filed in PubChem BioAssay.
